In PubChem BioAssay AID1159580 (chemical genetic matrix, 2015):
Where “and” joins values, the source holds several entries; their conditions need not be identical. Equal entries are not always repeated. The campaign covered roughly 5,500 compounds. About 2,000 (36%) were called active. Another 18% or so got no clear call; they are omitted. No stated cut-off is given here; in the data, active means normalized growth mostly below about 0.91 (no sharp cut-off); inconclusive means no clear call, values can overlap the other calls; inactive means mostly above about 0.92. Some of the results follow.

Assay: chemical genetic growth profiling, strain panel (AID 1159580);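 further: tested at 20 µM; growth read once vehicle control cultures reached saturation at 30 °C; 1 = growth at the plate median or of vehicle wells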
Conditions: S. cerevisiae deletion strains, growth OD

Measured: normalized growth

NC1C[C@H]1c1ccccc1 (stereo partly specified)
inactive: locus YAL013W, strain DEP1, stronger effect = lower value 1.01 | locus YAL021C, strain ccr4, stronger effect = lower value 1 | locus YAL026C, strain drs2, stronger effect = lower value 0.985 | locus YAL030W, strain snc1, stronger effect = lower value 0.985 | locus YBL061C, strain skt5, stronger effect = lower value 0.991 | locus YBR009C, strain hhf1, stronger effect = lower value 1 | locus YBR021W, strain FUR4, stronger effect = lower value 0.983 | locus YBR023C, strain chs3, stronger effect = lower value 0.983 | locus YBR171W, strain sec66, stronger effect = lower value 0.978 | locus YBR229C, strain ROT2, stronger effect = lower value 1 | locus YBR231C, strain swc5, stronger effect = lower value 0.98 | locus YBR279W, strain paf1, stronger effect = lower value 0.985 | locus YCL011C, strain gbp2, stronger effect = lower value 0.977 | locus YCL016C, strain dcc1, stronger effect = lower value 0.981 | locus YCL029C, strain bik1, stronger effect = lower value 0.978 | locus YCL069W, strain vba3, stronger effect = lower value 0.992 | locus YCR088W, strain abp1, stronger effect = lower value 0.992 | locus YDL005C, strain med2, stronger effect = lower value 0.953 | locus YDL035C, strain GPR1, stronger effect = lower value 1.01 | locus YDL040C, strain nat1, stronger effect = lower value 0.976 | locus YDL074C, strain BRE1, stronger effect = lower value 0.999 | locus YDL101C, strain DUN1, stronger effect = lower value 1 | locus YDL134C, strain PPH21, stronger effect = lower value 1.01 | locus YDL185W, strain tfp1, stronger effect = lower value 0.985 | locus YDL192W, strain arf1, stronger effect = lower value 0.995 | locus YDR001C, strain nth1, stronger effect = lower value 0.985 | locus YDR069C, strain doa4, stronger effect = lower value 0.98 | locus YDR101C, strain arx1, stronger effect = lower value 0.977 | locus YDR137W, strain rgp1, stronger effect = lower value 0.986 | locus YDR150W, strain NUM1, stronger effect = lower value 1 | locus YDR159W, strain sac3, stronger effect = lower value 0.984 | locus YDR162C, strain NBP2, stronger effect = lower value 1.01 | locus YDR195W, strain ref2 0.974 | locus YDR297W, strain sur2, stronger effect = lower value 1 | locus YDR318W, strain mcm21, stronger effect = lower value 0.972 | locus YDR334W, strain swr1, stronger effect = lower value 0.993 | locus YDR335W, strain msn5, stronger effect = lower value 0.997 | locus YDR388W, stronger effect = lower value 0.979 | locus YDR392W, strain spt3, stronger effect = lower value 0.991 | locus YDR502C, strain sam2, stronger effect = lower value 0.979 | locus YEL003W, strain gim4, stronger effect = lower value 0.993 | locus YEL037C, strain rad23, stronger effect = lower value 0.989 | locus YEL061C, strain CIN8 (second series), stronger effect = lower value 0.977 | locus YEL061C, strain CIN8, stronger effect = lower value 1.01 | locus YER015W, strain faa2, stronger effect = lower value 0.99 | locus YER016W, strain bim1, stronger effect = lower value 1.01 | locus YER110C, stronger effect = lower value 0.989 | locus YER111C, strain swi4, stronger effect = lower value 0.959 | locus YER155C, strain BEM2 (second series), stronger effect = lower value 0.976 | locus YER155C, strain BEM2, stronger effect = lower value 0.995 | locus YER167W, strain BCK2, stronger effect = lower value 1.01 | locus YFR010W, strain ubp6, stronger effect = lower value 1.04 | locus YGL078C, strain dbp3, stronger effect = lower value 0.973 | locus YGL086W, strain mad1, stronger effect = lower value 0.988 | locus YGL167C, strain pmr1, stronger effect = lower value 0.985 | locus YGL173C, strain kem1, stronger effect = lower value 0.991 | locus YGL227W, strain vid30, stronger effect = lower value 0.979 | locus YGL240W, strain doc1, stronger effect = lower value 0.991 | locus YGL248W, strain PDE1, stronger effect = lower value 1 | locus YGL253W, strain hxk2, stronger effect = lower value 0.985 | locus YGR078C, strain PAC10, stronger effect = lower value 0.989 | locus YGR135W, strain pre9, stronger effect = lower value 0.974 | locus YGR229C, strain SMI1, stronger effect = lower value 0.997 | locus YGR252W, strain gcn5, stronger effect = lower value 0.919 | locus YHR013C, strain ard1, stronger effect = lower value 0.962 | locus YHR027C, strain rpn1, stronger effect = lower value 0.995 | locus YHR030C, strain SLT2, stronger effect = lower value 1 and 0.953 | locus YHR079C, strain IRE1 (second series), stronger effect = lower value 0.975 | locus YHR079C, strain IRE1, stronger effect = lower value 0.983 | locus YHR094C, strain hxt1, stronger effect = lower value 0.989 | locus YHR129C, strain ARP1, stronger effect = lower value 1.01 | locus YHR142W, strain chs7, stronger effect = lower value 0.967 | locus YHR200W, strain rpn10, stronger effect = lower value 0.976 | locus YIL066C, strain RNR3, stronger effect = lower value 1.01 | locus YIL073C, strain SPO22, stronger effect = lower value 1.01 | locus YIL125W, strain kgd1, stronger effect = lower value 0.986 | locus YIR030C, strain dcg1, stronger effect = lower value 0.988 | locus YJL092W, strain hpr5, stronger effect = lower value 0.992 | locus YJL095W, strain BCK1 (second series), stronger effect = lower value 1 | locus YJL095W, strain BCK1, stronger effect = lower value 1.01 and 0.965 | locus YJL115W, strain asf1, stronger effect = lower value 0.976 | locus YJL129C, strain trk1, stronger effect = lower value 0.963 | locus YJL134W, strain LCB3, stronger effect = lower value 1 | locus YJL154C, strain vps35, stronger effect = lower value 0.973 | locus YJL164C, strain tpk1, stronger effect = lower value 0.999 | locus YJL166W, strain qcr8, stronger effect = lower value 1.01 | locus YJL168C, strain set2, stronger effect = lower value 0.983 | locus YJL187C, strain SWE1 (second series), stronger effect = lower value 1.01 | locus YJL187C, strain SWE1, stronger effect = lower value 0.992 | locus YJR043C, strain POL32, stronger effect = lower value 0.995 | locus YJR066W, strain TOR1, stronger effect = lower value 0.931
